According to ChEMBL document CHEMBL3988442, “University of Dundee, Small-Polar-MMV Screening Library” (2021):
In all, about 66,000 compounds went through this assay and about 960 (1.5%) showed an effect of 50% or more. The entries come from a sample that favours strong results as a whole.

Tested on: Trypanosoma brucei
Assay: Trypanosoma brucei 72 hour study
Assay type: functional, organism-based
Parameters: scale not given: in the data most compounds retested in dose-response had high values

Cc1cc(CCC(N)=O)cc(C2CCCN2Cc2cnc(C)nc2)n1 (stereo not drawn)
Percent Effect (30.3 µM, […]): -5.889%

O=C(O)c1cc(-c2ccoc2)cc(S(=O)(=O)NC2CC2)c1
Percent Effect (30 µM, 30.03 µM): 27.37%

COc1cccc(CNC2CCCOc3cc(C)ccc32)n1 (stereo not drawn)
Percent Effect (30 µM, 30.03 µM): -17.07%

COc1cccc(-c2cnc(C3CCNCC3)cn2)c1
Percent Effect (30.3 µM, […]): -29.22%

CCOC(=O)[C@@H]1[C@@H](OC)C(=O)N(C)C12CCN(C(=O)C(CC)CC)CC2
Percent Effect (30.3 µM, […]): 47.28%

O=C(NCCC1COc2ccccc2O1)c1ccc(-c2cc[nH]n2)nc1 (stereo not drawn)
Percent Effect (30 µM, 30.03 µM): 51.23%

O=C(O)C(F)(F)F.O=C(c1ccsc1)N1CCC2(CCN(Cc3ccccn3)C2=O)C1 (stereo not drawn)
Percent Effect (30 µM, 30.03 µM): -3.251%

C1CC(NCC2CC2)CN(Cc2noc(C3CC3)n2)C1 (stereo not drawn)
Percent Effect (30.3 µM, […]): -4.666%

COCC1CN(c2ccc(C)nn2)Cc2cnn(CC3CCOCC3)c21.O=C(O)C(F)(F)F.O=C(O)C(F)(F)F (stereo not drawn)
Percent Effect (30.3 µM, […]): -39.18%

O=C(c1ccc(=O)[nH]c1)N1CCC(Oc2cccc(C(F)(F)F)c2)CC1
Percent Effect (30.3 µM, […]): 9.238%

COC(=O)CCNC(=O)c1cnc(Cc2ccc(F)cc2)s1
Percent Effect (30 µM, 30.03 µM): 3.867%

CCN(Cc1ccco1)C(=O)c1cc(OC)c2c(c1)OCCO2
Percent Effect (30 µM, 30.03 µM): 34.74%

COc1cccc(N2Cc3nc(=O)n(C(C)C)n3C2=O)c1
Percent Effect (30 µM, 30.03 µM): -40.88%

CC(C)N1CCCC1c1cc(CO)[nH]n1.O=CO (stereo not drawn)
Percent Effect (30.3 µM, […]): -7.818%

O=S(=O)(NCCc1nc(-c2cccnc2)n[nH]1)NCc1ccccc1
Percent Effect (30.3 µM, […]): -84.2%

COc1ccc(CN2CC(=O)N(c3ccc(C)cc3)CC2C)cc1O (stereo not drawn)
Percent Effect (30 µM, 30.03 µM): -20.88%

O=C(O)C(F)(F)F.O=C(O)C(F)(F)F.c1cncc(N2CCCC3(CCN(CCN4CCCC4)CC3)C2)c1
Percent Effect (30.3 µM, […]): -7.746%

Cl.Fc1cccc(F)c1Cn1c(C2CCNCC2)cc2cccnc21
Percent Effect (30.3 µM, […]): 90.9%

CN(C)c1ccc(C(CNS(=O)(=O)c2cccs2)N2CCCC2)cc1 (stereo not drawn)
Percent Effect (30 µM, 30.03 µM): -11.49%

COc1c(C)cnc(CN(C)C2CCN(C3CCOCC3)CC2)c1C
Percent Effect (30 µM, 30.03 µM): -11.24%

Cc1nc(C2(O)CCCNCC2)sc1CCOc1ccccc1Cl.Cl (stereo not drawn)
Percent Effect (30.3 µM, […]): 102.3%

CCc1cc(=O)[nH]c(-n2nc(C3CC3)cc2NC(=O)C2CC2)n1
Percent Effect (30 µM, 30.03 µM): 97.36%

COCCNC(=O)c1cc2c(s1)CCN2C(=O)c1ccccc1
Percent Effect (30 µM, 30.03 µM): 61.44%

CC(=O)Nc1cc(CCC2CCN(C(=O)c3ccccn3)CC2)ccn1
Percent Effect (30.3 µM, […]): -19.84%

Fc1cnc(N2C[C@@H]3COC[C@]3(COc3ccccn3)C2)nc1.O=C(O)C(F)(F)F.O=C(O)C(F)(F)F
Percent Effect (30.3 µM, […]): -2.43%

Cc1noc(C)c1CN1CCc2ncnc(-c3ccccc3)c2CC1.O=C(O)C(F)(F)F
Percent Effect (30.3 µM, […]): -55.88%

CC(C)(C)n1ncc2c1CCCC2NCc1cccc2c1OCO2 (stereo not drawn)
Percent Effect (30 µM, 30.03 µM): -18.28%

CC(C)(C)n1ncc2c1CCCC2NCc1cccc2c1OCCO2 (stereo not drawn)
Percent Effect (10 µM): 0.9444% | Percent Effect (30.3 µM, […]): 51.24%

CCn1ncc2c1CCCC2NCc1cccc2c1OCCO2 (stereo not drawn)
Percent Effect (30 µM, 30.03 µM): 6.251%

Cc1ccc(N2C[C@H](C)[C@]3(CCN(c4cccnc4)C3=O)C2)nn1.O=C(O)C(F)(F)F.O=C(O)C(F)(F)F
Percent Effect (30.3 µM, […]): -32.51%

O=C(NC1CCCC1)[C@@H]1C[C@@H]2CCN(Cc3ccoc3)C[C@H]2O1.O=C(O)C(F)(F)F
Percent Effect (30.3 µM, […]): -88.78%

Cc1nc(CN2CCO[C@@H]3CN(C(=O)CN(C)C)CC[C@@H]3C2)cs1
Percent Effect (30 µM, 30.03 µM): 8.371%

Cc1nc(CN2CCO[C@@H]3CN(C(=O)CC4CC4)CC[C@@H]3C2)cs1
Percent Effect (30 µM, 30.03 µM): 61.23%

Cc1nc(CN2CCO[C@@H]3CN(C(=O)CC4CC4)C[C@@H]3C2)cs1.O=C(O)C(F)(F)F
Percent Effect (30 µM, 30.03 µM): 48.86%

CCC(=O)N1CCC2(CC1)C(c1cccnc1)CC(=O)N2CCOC.O=C(O)C(F)(F)F (stereo not drawn)
Percent Effect (30.3 µM, […]): -33.93%

CO[C@H]1CN(C(=O)c2cccnc2)[C@@H]2CCCO[C@H]12.O=C(O)C(F)(F)F
Percent Effect (30.3 µM, […]): -49.74%

COc1cc(CNCC(C)O)cc(Cl)c1OCc1ccc(C)cc1.Cl (stereo not drawn)
Percent Effect (30 µM, 30.03 µM): 97.25%

COc1cccc(CNC(C)C)c1OCc1ccc(C)cc1.Cl
Percent Effect (30 µM, 30.03 µM): -4.618%

CC(O)CNCc1ccc(OCc2ccc3c(c2)OCCO3)cc1.Cl (stereo not drawn)
Percent Effect (30 µM, 30.03 µM): -67.49%

COc1ccc(C[C@H]2CNCC[C@H]2OC)cc1.O=C(O)C(F)(F)F
Percent Effect (30.3 µM, […]): 13.15%

Cl.c1cnc(N2CCCC(NCc3ccc(-n4ccnc4)cc3)C2)nc1 (stereo not drawn)
Percent Effect (30.3 µM, […]): 10.24%

Cc1n[nH]c2ncc(CNC3CCN(Cc4ccccn4)CC3)cc12.Cl
Percent Effect (30 µM, 30.03 µM): -2.543%

Cc1n[nH]c2ncc(CNC3CCCN(c4ncccn4)C3)cc12.Cl (stereo not drawn)
Percent Effect (30 µM, 30.03 µM): 72.79%

CC(C)[C@@H]1CN(S(=O)(=O)c2cccc(C(=O)O)c2)C[C@H]1N(C)C
Percent Effect (30 µM, 30.03 µM): 98.32%

CC(C)S(=O)(=O)N1CCC(Cc2cccc(C(=O)O)c2)C1 (stereo not drawn)
Percent Effect (30 µM, 30.03 µM): -22.39%

COc1cccc(S(=O)(=O)N2C[C@@H](N(C)C)[C@H](C(C)C)C2)c1
Percent Effect (30 µM, 30.03 µM): -34.95%

COCCN1CC2(CCOCC2)c2cc(NC(=O)C3CC=CC3)ccc21.O=C(O)C(F)(F)F
Percent Effect (30.3 µM, […]): 4.18%

COc1cc(-c2cc(-c3ccn(C)c3)nc(N)c2C#N)cc(OC)c1O
Percent Effect (30 µM, 30.03 µM): -22.54%

Cc1noc(C)c1-c1ccc(C2CCCN2C(=O)Cn2ccnc2)nc1 (stereo not drawn)
Percent Effect (30.3 µM, […]): -4.122%

CN(C)C(=O)CN1CCCC(c2cncc(-c3cccc(Cl)c3)n2)C1 (stereo not drawn)
Percent Effect (30.3 µM, […]): 53.32%

CN(C)C(=O)CN1CCC(c2cncc(-c3cccc(Cl)c3)n2)CC1
Percent Effect (30.3 µM, […]): 45.69%

CN(C)C(=O)CN1CCCC(c2nccnc2-c2cccc(Cl)c2)C1 (stereo not drawn)
Percent Effect (30.3 µM, […]): -2.355%

CO[C@H]1C[C@@H]2CN(C(=O)c3cccc4c3OCCO4)C[C@@H]2C1
Percent Effect (30.3 µM, […]): -23.55%

O=C(C1CC1)N1CC[C@H](O)[C@@H]1Cc1ccccc1
Percent Effect (30.3 µM, […]): -5.545%

CC(C)c1cc(N2CCC(N(C)C)C2)n2nccc2n1 (stereo not drawn)
Percent Effect (30.3 µM, […]): 4.814%

CC(C)c1cc(N2CCC(C(C)N3CCCC3)CC2)n2nccc2n1 (stereo not drawn)
Percent Effect (30.3 µM, […]): 88.53%

CC(C)c1cc(N2CC[C@H](F)C2)n2nccc2n1
Percent Effect (30.3 µM, […]): 99.84%

CC(C)c1cc(N2CCC(N)CC2)n2nccc2n1
Percent Effect (30 µM, 30.03 µM): 38.85%

CC(C)c1cc(N2CCSCC2)n2nccc2n1
Percent Effect (30.3 µM, […]): -15.7%

CC(C)c1cc(N2CCC[C@H](N)C2)n2nccc2n1
Percent Effect (30.3 µM, […]): -37.71%

COc1ccc(CN2CCc3sccc3C2C)cc1CN1CCOCC1.Cl (stereo not drawn)
Percent Effect (30.3 µM, […]): -20.22%

COc1cc(C(=O)Nc2nc(C)no2)cc(Cl)c1OC
Percent Effect (10 µM): -54.4%

O=C(O)C(F)(F)F.O=C(O)C(F)(F)F.c1cc(CN2CCO[C@H]3[C@H](OCCN4CCCC4)CC[C@@H]32)co1
Percent Effect (30.3 µM, […]): -5.554%

CCCN1CCC(c2cc(CCOc3ccc(C(F)(F)F)cc3)[nH]n2)C1 (stereo not drawn)
Percent Effect (30.3 µM, […]): 85.59%

Clc1ccc(OCCc2cc(C3CCN(c4ncccn4)C3)n[nH]2)cc1 (stereo not drawn)
Percent Effect (30.3 µM, […]): 28.73%

Br.COc1ccc(OCCc2cc(C3CCN(CC(C)C)C3)n[nH]2)cc1 (stereo not drawn)
Percent Effect (30.3 µM, […]): 20.63%

Cl.Cl.Cn1cc(C(=O)NCc2cncc3c2CCN(CC2CC2)C3)cn1
Percent Effect (30.3 µM, […]): -27.13%

CN(Cc1ccncc1)C(CO)c1cccc(F)c1 (stereo not drawn)
Percent Effect (30 µM, 30.03 µM): -28.86%

O=C(Nc1ccc2c(c1)C(=O)NC2)c1ccc(S(=O)(=O)C(F)(F)F)cc1
Percent Effect (30.3 µM, […]): 11.83%

Cc1[nH]c2ccccc2c1-c1ccnc(N[C@@H](C)CO)n1
Percent Effect (30.3 µM, […]): 24.23%

Cc1[nH]c2ccccc2c1-c1ccnc(N[C@H](CO)CC(C)C)n1
Percent Effect (30.3 µM, […]): 57.39%

Cc1[nH]c2ccccc2c1-c1ccnc(N[C@@H](CO)C(C)C)n1
Percent Effect (30.3 µM, […]): 11.27%

CC(C)c1[nH]c2ncccc2c1CN1CCOCC1.Cl
Percent Effect (30.3 µM, […]): -24.02%

CN(C)CCN1CCOCC2(C1)CN(Cc1ccsc1)CCO2.O=C(O)C(F)(F)F.O=C(O)C(F)(F)F.O=C(O)C(F)(F)F (stereo not drawn)
Percent Effect (30 µM, 30.03 µM): 38.01%

Cc1ccc(N2CCN(c3ccccc3C)CC2C)nn1 (stereo not drawn)
Percent Effect (30 µM, 30.03 µM): -104.7%

Cc1ccccc1N1CCN(c2ccncn2)C(C)C1 (stereo not drawn)
Percent Effect (30 µM, 30.03 µM): 96.97%

Cc1ccccc1N1CCN(c2cc(N(C)C)ncn2)C(C)C1 (stereo not drawn)
Percent Effect (30 µM, 30.03 µM): 6.135%

Cc1noc(C)c1-c1cccc(C2CN(CC(=O)N(C)C)CCO2)n1.O=CO (stereo not drawn)
Percent Effect (30.3 µM, […]): -10.64%

Cc1nc(CN2CCC3(CCN(Cc4nccn4C)CC3)C2=O)cs1.O=C(O)C(F)(F)F.O=C(O)C(F)(F)F
Percent Effect (30.3 µM, […]): -13.64%

O=C(O)C(F)(F)F.O=C1C[C@H]2[C@@H](CCN2C(=O)Cc2ccccc2)N1Cc1cccnc1
Percent Effect (30.3 µM, […]): -5.465%

O=C(O)C(F)(F)F.O=C([C@H]1CCCO1)N1CCOC2(CCCN(c3ncccc3F)C2)C1 (stereo partly drawn)
Percent Effect (30.3 µM, […]): 1.881%

Fc1cccc(CN2CCC(c3n[nH]c4ncccc34)CC2)c1F
Percent Effect (30.3 µM, […]): 18.42%

O=C(O)CC(O)(CC(=O)O)C(=O)O.c1cnc2[nH]nc(C3CCN(Cc4ccsc4)CC3)c2c1
Percent Effect (30.3 µM, […]): -1.78%

Fc1ccc(F)c(CN2CCC(c3n[nH]c4ncccc34)CC2)c1.O=C(O)CC(O)(CC(=O)O)C(=O)O
Percent Effect (30.3 µM, […]): 65.45%

Cc1ccccc1OC1CCN(CC(=O)Nc2c(C)nn(C)c2C)CC1
Percent Effect (30.3 µM, […]): 11.58%

COCCC(=O)N1CC2(CCN(Cc3ccoc3)C2)C1
Percent Effect (30 µM, 30.03 µM): -24.51%

Cc1cccc(CN2Cc3nccn3CC(CN3CCOCC3)C2)c1.O=C(O)C(F)(F)F.O=C(O)C(F)(F)F (stereo not drawn)
Percent Effect (30 µM, 30.03 µM): 58.02%

O=C(O)C(F)(F)F.O=C(O)C(F)(F)F.c1ccc(CN2CCOCC3(CCN(C4CCOCC4)C3)C2)cc1 (stereo not drawn)
Percent Effect (30.3 µM, […]): -34.62%

Fc1ccc(CN2Cc3nccn3CC(CN3CCOCC3)C2)cc1.O=C(O)C(F)(F)F.O=C(O)C(F)(F)F (stereo not drawn)
Percent Effect (30 µM, 30.03 µM): 39.42%

Fc1cccc(CN2CCOCC3(CCN(C4CCOCC4)C3)C2)c1.O=C(O)C(F)(F)F.O=C(O)C(F)(F)F (stereo not drawn)
Percent Effect (30 µM, 30.03 µM): 30.04%

Cc1noc(C)c1CN1Cc2nccn2CC(CN2CCOCC2)C1.O=C(O)C(F)(F)F.O=C(O)C(F)(F)F (stereo not drawn)
Percent Effect (30 µM, 30.03 µM): 27.27%

Cc1cccc(CN2CCOCC3(CCN(C4CCOCC4)C3)C2)c1.O=C(O)C(F)(F)F.O=C(O)C(F)(F)F (stereo not drawn)
Percent Effect (30 µM, 30.03 µM): 52.28%
